The values below come from PubChem BioAssay.

One may read the inhibition as the relative decrease from the control value, in per cent. As usually defined, the AC50 is the midpoint of the concentration-response curve, whichever way the signal moves.

Experiment [1] can be described thus: LFS_MB_P medulloblastoma growth inhibition, cell-based, chromothripsis tumors, cisplatin or BGB combos (AID 1671449; in the data active = inhibition above about 80%;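 note: cells exposed for 96 hours; 0% = vehicle DMSO and 100% = killing by high DMSO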). The conditions noted are these: LFS_MB_P medulloblastoma cells.
Experiment [2] can be described thus: HDN33 neuroblastoma growth inhibition, cell-based, chromothripsis tumors, cisplatin or BGB combos (AID 1671450; in the data active = inhibition above about 80%;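 note: cells exposed to compound for four days; 0% = vehicle DMSO and 100% = cell killing by high DMSO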). The conditions noted are these: HDN33 neuroblastoma cells, stronger effect = higher value.
Experiment [3] can be described thus: ICB984 medulloblastoma cell growth inhibition, synergistic combos for chromothripsis tumors, cisplatin or BGB combos (AID 1671451; call rule not given here;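 note: cells exposed for 96 hours before readout; 0% = vehicle DMSO and 100% = killing by high DMSO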). To be noted: ICB984 medulloblastoma cells, drug combinations, stronger effect = higher value.
Experiment [4] can be described thus: LFS_MB_1R medulloblastoma cell growth inhibition, synergistic combos for chromothripsis tumors, cisplatin or BGB combos (AID 1671452; in the data active = inhibition above about 80%;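 note: cells exposed for 96 hours before readout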). To be noted: LFS_MB_1R medulloblastoma cells, stronger effect = higher value.
Experiment [5] can be described thus: HTB85 osteosarcoma cell growth inhibition, synergistic combos for chromothripsis tumors, BGB or cisplatin IC20 combos (AID 1671453; in the data active = inhibition above about 80%;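 note: cells exposed for 96 hours before readout; 0% = vehicle DMSO and 100% = high DMSO killing control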). To be noted: HTB85 osteosarcoma cells, drug combinations, stronger effect = higher value.
A short description of experiment [6]: CRL2098 osteosarcoma cell growth inhibition, synergistic combos for chromothripsis tumors, BGB or cisplatin IC20 combos (AID 1671454; in the data active = inhibition above about 80%;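 note: cells exposed for 96 h before readout; 0% = vehicle DMSO and 100% = killing by high DMSO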). To be noted: CRL2098 osteosarcoma cells, drug combinations, stronger effect = higher value.
A short description of experiment [7]: HD-MB03 medulloblastoma cell growth inhibition, synergistic combos for chromothripsis tumors, BGB or cisplatin IC20 combos (AID 1671455; in the data active = inhibition above about 83%;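 note: 0% = vehicle DMSO and 100% = high DMSO as cytotoxic control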). The conditions noted are these: HD-MB03 medulloblastoma cells, stronger effect = higher value.
The nature of experiment [8]: UWB1.289 ovarian carcinoma cell growth inhibition, synergistic combos for chromothripsis tumors, BGB or cisplatin combos (AID 1671456; in the data active = inhibition above about 80%;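 note: cells exposed to compound for four days; 0% = vehicle DMSO and 100% = killing by high DMSO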). The conditions noted are these: UWB1.289 ovarian carcinoma cells, stronger effect = higher value.
A short description of experiment [9]: MDA-MB-436 breast carcinoma cell growth inhibition, synergistic combos for chromothripsis tumors, BGB or cisplatin combos (AID 1671458; call rule not given here;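 note: cells exposed for 96 hours; 0% = vehicle DMSO and 100% = killing by high DMSO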). The conditions noted are these: MDA-MB-436 breast carcinoma growth inhibition, drug combinations, stronger effect = higher value.
The nature of experiment [10]: growth inhibition of BT084 medulloblastoma cells, cell-based, ICGC_MB145, cisplatin and BGB IC40 combos (AID 1671461; in the data active = inhibition above about 80%;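 note: cells exposed to drugs for 96 hours; 0% = vehicle DMSO and 100% = high DMSO full killing control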). To be noted: drug combinations, stronger effect = higher value.
Experiment [11] can be described thus: growth inhibition of RCMB18 medulloblastoma cells, cell-based, cisplatin and BGB IC40 combos (AID 1671462; in the data active = inhibition above about 80%;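 note: cells exposed to compound for four days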). To be noted: stronger effect = higher value.
A short description of experiment [12]: growth inhibition of CRL1545 osteosarcoma cells, cell-based, cisplatin and BGB IC20 combos (AID 1671464; in the data active = inhibition above about 80%;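 note: cells exposed to compound for 96 hours before readout; 0% = vehicle DMSO and 100% = high DMSO killing control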). To be noted: stronger effect = higher value.
Experiment [13] is described as follows: growth inhibition of DIPG glioma cells, dose response, cell-based, SU-DIPG-XVII, MIPE5.0, CellTiter-Glo, qHTS (AID 1347060).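 For AC50: cells exposed to compound for 48 hours before viability readout.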 To be noted: SU-DIPG-XVII viability, CellTiter-Glo ATP luminescence. (In general: In ATP-based viability assays light output follows the ATP content of the culture.)
Experiment [14] in a line: viability loss in pontine glioma line – cell-based, SU-DIPG-XXV, MIPE5.0, CellTiter-Glo, qHTS, dose response (AID 1347065).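 Note: cells exposed to compound for 48 hours before ATP readout.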 To be noted: CellTiter-Glo ATP luminescence.
The nature of experiment [15]: JHH-DIPG-1 glioma cell viability, MIPE5.0 library, CellTiter-Glo luminescence, qHTS (AID 1347067).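 Note: cells exposed to compound for 48 hours before readout.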 To be noted: JHH-DIPG-1 glioma viability, CellTiter-Glo ATP luminescence.
A short description of experiment [16]: SU-DIPG-XXV glioma cell viability, MIPE5.0 library, qHTS (AID 1347068; cut-off not given, nearly all actives have IC50 up to about 30 µM). A general note: qHTS replaces the single test concentration by a dilution series.
Experiment [17] is described as follows: sensitizers of A549 cells to miR-34 induction, primary screen, imaging, A549 dox-inducible miR-34, nuclei and caspase counts (AID 1347080;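 active = compounds whose cell count with miR-34 switched on is under 0.7 times the count with it off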). To be noted: A549 miR-34 inducible, Hoechst nuclei count, 48 h.
Experiment [18] in a line: survival rescue of mitochondrial mutant cells in low glucose, primary screen, MELAS cybrids, Rieske KO mouse fibroblasts, CellTiter-Glo (AID 1508586;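 active = mean z-score across replicates of 1.96 or higher in either the MELAS or the Rieske mutant cell line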;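 note: z relative to plate mean and SD of compound and empty wells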).
Where [19] appears, read: measured here: combination with BGB IC40, at 0.05 µM.
Where [20] appears, read: measured here: with BGB IC20 combination, at 0.5 µM.
Setting [21] is: measured here: with cisplatin IC20 combination, at 0.5 µM.
The mark [22] stands for this setting: measured here: combination with cisplatin, at 0.5 µM.

Inconclusive results are not listed. Active and inactive are the calls of the source. Unless noted, no cut-off is given here; in the data, nearly all actives have AC50 up to about 26 µM.

In the case of `O=C(CCCCCCNC(=O)c1cnc(N(c2ccccc2)c2ccccc2Cl)nc1)NO`, the inhibition in [1] (at 0.5 µM, stronger effect = higher value) is -18.4% (inactive); in experiment [1] (measured here: combination with BGB IC20, at 0.005 µM), -0.623%; in experiment [1] (measured here: combination with BGB IC40, at 0.005 µM), -22.7%; in experiment [1] (setting [19]), -0.542%; in experiment [1] (measured here: combination with cisplatin, at 0.5 µM, stronger effect = higher value) it was -15.1%; in experiment [1] (measured here: combination with cisplatin, at 5 µM, stronger effect = higher value), 99.5%. Besides, the inhibition was 50.4% in experiment [2] (BGB combo, at 5 µM); 18.7% (inactive) in experiment [2] (at 0.5 µM); 56.8% in experiment [2] (cisplatin combo, at 5 µM); 15.8% in experiment [2] (setting [20]); 22.8% in experiment [2] (setting [21]); 62.1% in experiment [2] (single agent, at 5 µM). For the same compound, the inhibition in [3] (BGB IC20 combo, at 0.005 µM) is 12.6%; in experiment [3] (BGB IC40 combo, at 0.005 µM), -39.2%; in experiment [3] (BGB IC40 combo, at 0.05 µM), 39.9%; in experiment [3] (at 0.5 µM) it was -20.1% (inactive); in [3] (cisplatin combo, at 0.05 µM), 37.5%; in [3] (cisplatin combo, at 0.5 µM), -17.2%. In addition, the inhibition in experiment [3] (cisplatin combo, at 5 µM) was -24.9%; in experiment [3] (measured here: 5 uM single agent, at 5 µM) it was -20.1%; in experiment [4] (at 0.5 µM), -5.6% (inactive); in experiment [4] (setting [19]), -9.58%; in experiment [4] (setting [22]), -15.4%; in experiment [4] (measured here: combination with cisplatin, at 5 µM) it was 66.7%. Besides, the inhibition was -4.65% (inactive) in experiment [5] (at 0.5 µM); -17.2% in experiment [5] (measured here: with BGB IC20, at 0.5 µM); 33.1% in [5] (measured here: with BGB IC20, at 5 µM); -7.92% in [5] (measured here: with cisplatin IC20, at 0.5 µM); 47.7% in experiment [5] (measured here: with cisplatin IC20, at 5 µM); 54% in experiment [5] (single agent, at 5 µM). The inhibition in experiment [6] (at 0.5 µM) is -36.3% (inactive); in experiment [6] (measured here: combination with BGB at IC20, at 0.5 µM) it was -46.5%; in experiment [6] (measured here: combination with cisplatin at IC20, at 0.5 µM), -0.706%; in experiment [7] (at 0.5 µM), 7.2% (inactive); in experiment [7] (measured here: combo with BGB at IC20, at 0.5 µM) it was -0.477%; in experiment [7] (measured here: combo with cisplatin at IC20, at 0.5 µM), 8.58%. The inhibition in experiment [8] (at 0.5 µM) was 8.33% (inactive); in experiment [8] (measured here: inhibition with BGB combination, at 0.05 µM), -28.3%; in experiment [8] (measured here: inhibition with cisplatin combination, at 0.05 µM), -17.7%; in [9] (at 0.5 µM), -11.7% (inactive); in experiment [9] (measured here: BGB combination, at 0.5 µM), -16.5%; in experiment [9] (measured here: BGB combination, at 5 µM), 16.3%. The inhibition in experiment [9] (measured here: cisplatin combination, at 0.5 µM) was -18%; in [9] (measured here: cisplatin combination, at 5 µM), 30.9%; in [10] (at 0.5 µM), 2.48% (inactive); in experiment [10] (cisplatin combination, at 0.5 µM) it was 7.21%; in experiment [10] (cisplatin combination, at 5 µM), 78.9%; in [10] (measured here: BGB IC40 combination 0.05 uM, at 0.05 µM) it was -0.825%. For the same compound, the inhibition in experiment [10] (single agent, at 5 µM) was 65%; in [11] (at 0.5 µM), -4.94% (inactive); in experiment [11] (cisplatin combo, at 5 µM), 64.2%; in experiment [11] (measured here: BGB IC40 combination, at 0.05 µM), -4.49%; in [11] (setting [22]), 5.58%; in [11] (single agent, at 5 µM), 31.8%. The inhibition in [12] (at 0.5 µM) was 32.3% (inactive); in experiment [12] (setting [20]) it was 16.7%; in [12] (setting [21]), 40.1%; in experiment [12] (single agent, at 0.05 µM), -5.85%; in [12] (single agent, at 5 µM), 88.6%.
`Fc1ccc2[nH]ccc2c1-c1nc(N2CCOCC2)c2sc(CN3CCN(CC4CC4)CC3)cc2n1`: the results for the AC50 in [13], in experiment [14] and in [15] were 20.9 µM (active), 23.5 µM (active) and 23.5 µM (active), respectively.
As for `COc1ccc(S(=O)(=O)N[C@@H](CNc2nc(C)nc(N3CCC(c4ccc5c(n4)NCCC5)CC3)c2C)C(=O)O)cc1`, the result in experiment [13], in [14], in [15] and in experiment [16] was inactive.
Turning to `O=c1c(-c2ccc(O)cc2)coc2c([C@@H]3O[C@H](CO)[C@@H](O)[C@H](O)[C@H]3O)c(O)ccc12`, the result in experiment [13], in experiment [14], in [15] and in [16] was inactive.
In the case of `CCS(=O)(=O)N1CC(CC#N)(n2cc(-c3ncnc4[nH]ccc34)cn2)C1`, the AC50 in experiment [13] and in [14] was 18.6 µM (active) each time. In addition, in experiment [15], the result was inactive. The fold change in experiment [17] (stronger effect = lower value, cell number ratio, induced over uninduced) was 0.973 (inactive); in [17] (measured here: relative caspase fold change +Dox/-Dox) it was 0.869. Also, the cell count in experiment [17] (measured here: total cells with miR-34 induction, stronger effect = lower value) was 8770; in experiment [17] (measured here: total cells without miR-34 induction), 9020. The z-score was -0.48 (inactive) in experiment [18] (MELAS cybrid survival, CellTiter-Glo 48 h, stronger effect = higher value) and 0.0326 in experiment [18] (Rieske KO mouse fibroblast survival, CellTiter-Glo 72 h).
Regarding `CC[C@H](NC(=O)[C@H](CS(=O)(=O)CC1CC1)N[C@@H](c1ccc(F)cc1)C(F)(F)F)C(=O)C(=O)NC1CC1`, the result in experiment [13], in experiment [14] and in experiment [15] was inactive.
In the case of `C[C@@H]1COCCN1c1cc(-c2ccnn2C)c2ccnc(-c3ccn[nH]3)c2n1`, the half-maximal activity concentration (AC50) in experiment [13] is 1.48 µM (active); in experiment [14], 1.86 µM (active); in experiment [15], 5.25 µM (active).
